Screen size: about 220,000 compounds; about 830 (0.38%) were called active.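 The calls were made as follows: active = compound inhibiting the enzyme by more than half at any dose during confirmatory dose-response retesting; inconclusive = strong single-dose inhibitors picked by rank but not retested; inactive = the rest.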 A selection follows. Measured potencies and affinities stand elsewhere.
target: Leucine aminopeptidase (Plasmodium falciparum (isolate 3D7)) (UniProt Q8IL11); assay: P. falciparum M17LAP inhibitors, primary screen, biochemical, fluorogenic H-Leu-NHMec substrate, 1536-well (AID 1619); details: recombinant M17LAP, H-Leu-NHMec fluorogenic kinetic assay; at 30 µM; stronger effect = higher value;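 also: plate controls were full reaction with DMSO carrier for no effect and no enzyme background for full effect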
Sequence (Q8IL11 whole entry, looked up): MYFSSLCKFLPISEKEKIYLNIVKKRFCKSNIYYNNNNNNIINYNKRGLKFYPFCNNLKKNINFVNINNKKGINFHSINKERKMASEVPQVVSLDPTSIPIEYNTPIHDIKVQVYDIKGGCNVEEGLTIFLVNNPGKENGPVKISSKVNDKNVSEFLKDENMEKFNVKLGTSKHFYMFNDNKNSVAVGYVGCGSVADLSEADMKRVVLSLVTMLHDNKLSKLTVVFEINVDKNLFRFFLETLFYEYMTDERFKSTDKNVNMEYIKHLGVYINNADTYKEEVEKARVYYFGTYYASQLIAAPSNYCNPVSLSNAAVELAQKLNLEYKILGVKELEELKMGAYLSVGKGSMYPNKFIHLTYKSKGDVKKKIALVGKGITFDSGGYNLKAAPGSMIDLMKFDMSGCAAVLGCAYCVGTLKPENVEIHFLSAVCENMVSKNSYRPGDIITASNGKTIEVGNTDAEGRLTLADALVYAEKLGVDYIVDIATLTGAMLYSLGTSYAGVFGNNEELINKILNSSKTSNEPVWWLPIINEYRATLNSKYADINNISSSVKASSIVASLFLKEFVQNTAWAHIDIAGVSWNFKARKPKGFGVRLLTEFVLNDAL

inhibition, inactive:
Cc1ccc(C)c(Cn2c(=O)n(CCCC(=O)NCc3ccco3)c(=O)c3ccccc32)c1 10%
Cc1csc2nc(CCNS(=O)(=O)c3cccs3)cn12 -4.9%
O=C(NCc1ccccc1)C1=C[C@@H](c2ccc(Br)cc2)C[C@@H](OCc2ccc(CO)cc2)O1 7.8%
CCCc1[nH]nc2c1C(c1cn[nH]c1-c1ccc(F)cc1)C(C#N)=C(N)O2 (stereo unspecified) 29.9%
C=CCN(c1ccccc1)S(=O)(=O)c1cc(C(=O)NC2=NCCS2)ccc1Cl -0.31%
CC(C)Oc1cccc(C(=O)C2CCCN(Cc3cccn3-c3cccnc3)C2)c1 (stereo unspecified) 4.62%
O=C(COc1ccc(Br)cc1)Nc1nnc(-c2cccnc2)s1 -6.24%
Cc1ccc(C(=O)/C=C/c2c[nH]c3ccccc23)cc1 5.88%
COCCCNC(=O)c1ccccc1NS(C)(=O)=O -1.32%
CCOC(=O)C1CCN(S(=O)(=O)c2cnc[nH]2)CC1 3.88%
CC1CN(C(=S)c2cccc([N+](=O)[O-])c2)CC(C)O1 (stereo unspecified) 4.78%
Cc1nc2ccccc2n1C(=O)c1ccccc1[N+](=O)[O-] 7.68%
CCn1c(SCC(=O)Nc2cccc(C)n2)nnc1-c1ccco1 4.98%
Cc1ccccc1S(=O)(=O)Nc1nc2ccccc2nc1N1CCOCC1 16.6%
CC1=C(C(N)=O)C(c2ccccc2)n2nc(-c3cccs3)nc2N1 (stereo unspecified) -4.69%
Cc1cc(NC(=O)CSc2nnc(CNc3cccc(C(F)(F)F)c3)n2Cc2ccco2)no1 7.47%
O=C(CSc1nnc(CNc2cccc(C(F)(F)F)c2)n1Cc1ccco1)NCc1ccco1 7.9%
COc1ccc(NC(=O)CN(c2ccccc2)S(=O)(=O)N(C)C)cc1Cl -2.44%
COc1ccccc1-c1nnc(SCC(=O)N2CCOCC2)o1 -5.18%
Cc1ccc(S(=O)(=O)NC(=O)c2cc(C)n(-c3ccc(N(C)C)cc3)c2C)cc1 30.1%
Cc1ccc(S(=O)(=O)NC(=O)c2cc(C)n(-c3ccccc3)c2C)cc1 24.3%
CCCOC(=O)c1c(-c2ccc(C)cc2C)csc1NC(=O)C1C2CCC(O2)C1C(=O)O (stereo unspecified) 44.7%
CCOC(=O)c1c(-c2cccc3ccccc23)csc1NC(=O)C1C2CCC(O2)C1C(=O)O (stereo unspecified) 26.3%
O=C(O)C1C2CCC(O2)C1C(=O)Nc1ccc(F)cc1 (stereo unspecified) -6.52%
COC(=O)c1c(-c2ccc(C(C)(C)C)cc2)csc1NC(=O)C1C2CCC(O2)C1C(=O)O (stereo unspecified) 35.5%
CCOC(=O)c1cc(NC(=O)C2C3CCC(O3)C2C(=O)O)cc(C(=O)OCC)c1 (stereo unspecified) -8.46%
CCOC(=O)c1c(NC(=O)/C=C/C(=O)O)sc(C)c1-c1ccc(F)cc1 9.12%
CC(/C=N/NC(=O)c1ccccn1)=C\c1ccco1 9.53%
Cc1ccc([N+](=O)[O-])cc1-c1ccc(/C=N\n2nnnc2N)o1 14.9%
CSc1ccc(Cl)c(C(=O)OCC(=O)N(C)CCC#N)c1 1.64%
Cc1ccc(C)c(N(C(=O)Cn2nnc3ccccc32)C(C(=O)NCc2ccco2)c2ccncc2)c1 (stereo unspecified) -0.41%
O=C1CCC(=O)N1CN(C(=O)c1ccco1)c1ccccc1 -2.98%
Cc1ccc(SCC(=O)NN2C(=O)c3ccccc3C2=O)cc1 2.07%
O=C(Cc1ccccc1)NN1C(=O)c2ccccc2C1=O 23.7%
CCOc1cc(OCC)cc(C(=O)NC(=S)Nc2cccc(C(F)(F)F)c2)c1 3%
COC(=O)c1[nH]c(C)c(/C(O)=C2\C(=O)C(=O)N(CCN3CCOCC3)C2c2ccc(C)o2)c1C (stereo unspecified) 3.85%
COc1ccc(/C=C/C2=NN(C)C(=O)CC2)cc1 48.2%
Cc1ccc(NC(=O)c2cc(NC(=O)c3ccccc3C(=O)O)ccc2N2CCCCC2)cc1 -63%
O=C(O)CCC(=O)Nc1ccc(N2CCCCC2)c(C(=O)O)c1 10.6%
C/C(=N\NC(N)=S)C1(C)CC2(CC(C)(C)OC2=O)C(=O)O1 (stereo unspecified) -1.04%
Nc1nc(SCC(=O)N2N=C3/C(=C/c4ccco4)CCCC3C2c2ccco2)n[nH]1 (stereo unspecified) 9.23%
O=C(CSc1nccc(=O)[nH]1)N1N=C2/C(=C/c3ccco3)CCCC2C1c1ccco1 (stereo unspecified) 13.7%
COc1c(Cl)cc(-c2noc(C)c2C(=O)NCc2ccc3c(c2)OCO3)cc1Cl 2.83%
Cc1ccnc(NC(=O)C2CCC(CNc3c(N4CCCC4)c(=O)c3=O)CC2)c1 (stereo unspecified) 15.6%
CC(C)Nc1nnc(SC(C)C(=O)Nc2ccc(Cl)cn2)s1 (stereo unspecified) 5.71%
COC(=O)N/N=C/c1ccc(OC(=O)/C=C/c2ccco2)cc1 -6.97%
CCOc1cccc2sc(N(CCN(CC)CC)C(=O)c3cccc([N+](=O)[O-])c3)nc12 3.1%
O=C(CSC1=NCCS1)Nc1ccc(S(=O)(=O)NC2CCCCC2)cc1 8.51%
COc1cc(NS(=O)(=O)c2ccc(NC(C)=O)cc2)nc(OC)n1 -0.66%
O=C(COC(=O)c1n[nH]c2ccccc12)c1cc(F)ccc1F 3.93%
COC(=O)c1cc(NC(C)=O)ccc1N1CCOCC1 8.76%
CC(C)(C)c1ccc(C2C(C#N)=C(N)Oc3n[nH]c(-c4cccnc4)c32)cc1 (stereo unspecified) 3.44%
Cc1ccc(Cn2ccc(NC(=O)c3cc4nc5c(c(C(F)(F)F)n4n3)CCc3ccccc3-5)n2)cc1 13.9%
CCOc1ccc(NC(=O)C(CC(=O)O)Cc2ccccc2)cc1 (stereo unspecified) 1.68%
COc1ccc(CC(CC(=O)O)C(=O)NCc2ccccc2)cc1 (stereo unspecified) -4.42%
COc1ccc(C(CC(=O)Nc2ccc(F)cc2)c2ccccc2)cc1 (stereo unspecified) -0.86%
COc1ccc(NC(=O)C(Cc2ccccc2)n2cccc2)cc1 (stereo unspecified) -2.31%
COc1ccc(NC(=O)C(CC(=O)O)Cc2ccc(C)cc2)cc1 (stereo unspecified) 53%
COc1ccc(NC(=O)Cc2ccccc2)cc1 34.6%
COc1ccc(NC(=O)C(CC(=O)O)C(C)c2ccccc2)cc1 (stereo unspecified) -2.5%
COc1ccc(OC)c(NC(=O)C(CC(=O)O)Cc2ccc(Cl)cc2)c1 (stereo unspecified) 35.7%
CCOC(=O)Nc1ccc2nc3n(c(=O)c2c1)CCCCC3 9.64%
COc1ccc2ccccc2c1CN1CCN(Cc2ccccc2)CC1 7.12%
CN1CCN(c2cc(=O)n(Cc3ccc(F)cc3)c(=O)[nH]2)CC1 -0.83%
COc1ccc(-c2nc(=S)[nH][nH]2)cc1OC -3.54%
O=C(O)CC(Cc1ccc(Cl)cc1)C(=O)Nc1ccc([N+](=O)[O-])cc1 (stereo unspecified) 44.7%
O=C(O)CC(NNC(=O)c1ccccc1)C(=O)Nc1ccc([N+](=O)[O-])cc1 (stereo unspecified) 4.13%
c1ccc(COc2ccc(CNCc3cccs3)cc2)cc1 0.61%
Cc1cc(NC(=O)CSc2nnc(CNc3ccc(F)cc3)n2C2CCCCC2)no1 -6.09%
COc1cc2nc(C3CCC3)nc(N3CCN(c4ccccc4OC)CC3)c2cc1OC 7.31%
COc1cc(CNc2ccc(N3CCOCC3)cc2)cc(Br)c1OC -2.11%
COc1cc(CO)cc(Br)c1OCC(=O)O -4.17%
CCOc1c(Br)cc(CNC2CCCCCCC2)cc1OC -3.96%
CCOc1c(Br)cc(CNc2ccc3c(c2)OCCO3)cc1OC 2.99%
CCOC(=O)c1nc(Nc2ccc(C(=O)O)cc2)c2ccccc2n1 23.8%
CCOc1ccc(N2C(=O)/C(=C/c3ccccc3)N=C2SC)cc1 2.97%
COC1=C(OC)C(=O)C(CCCCCCCCCCO)=C(C)C1=O -2.37%
CS(=O)(=O)N(CC(=O)NC1CCCCC1)Cc1ccc(Cl)cc1 4.5%
O=C(CCN1C(=O)c2ccccc2S1(=O)=O)Nc1ccccc1 6.82%
CC(C)NC(=O)CN1C(=O)c2ccccc2S1(=O)=O 7.45%
O=C(CN1C(=O)c2ccccc2S1(=O)=O)Nc1cccnc1 27.9%
O=C(CN1C(=O)c2ccccc2S1(=O)=O)NC1CCCC1 33.2%
O=C(CN1C(=O)c2ccccc2S1(=O)=O)NC1CCCCCC1 5.61%
COc1ccc(NC(=O)CN2c3cccc4cccc(c34)S2(=O)=O)c(OC)c1 13.8%
O=C(CN1c2cccc3cccc(c23)S1(=O)=O)Nc1ccccc1 2.82%
CN(c1cccc(NC(=O)CN2C(=O)c3ccccc3S2(=O)=O)c1)S(C)(=O)=O 51.6%
COc1ccc(NS(=O)(=O)c2cccc(C(=O)N/N=C/c3ccc4c(c3)OCCO4)c2)cc1 6.63%
COc1ccccc1-c1noc(-c2cccnc2)n1 -3.7%
CCOC(=O)c1[nH]c(C)c(C(=O)N2CCc3c([nH]c4ccccc34)C2c2ccccn2)c1C (stereo unspecified) -1.65%
COC(=O)C(C(=O)NCC1CCCO1)C1CCCCCC1 (stereo unspecified) 13.6%
CCC(Sc1nc2ccccc2s1)C(=O)Nc1nnc(C)s1 (stereo unspecified) 22.9%
CC(C)c1nnc(NC(=O)CSc2nc3ccccc3s2)s1 -2.5%
CCc1nnc(NC(=O)C(CC)c2ccccc2)s1 (stereo unspecified) -2.8%
CCc1nnc(NC(=O)C(C)C)s1 -5.28%
CCOC(=O)CSC(CC)C(=O)Nc1nnc(C(C)C)s1 (stereo unspecified) 20.9%
COC(=O)CSC(C)C(=O)Nc1nnc(C(C)C)s1 (stereo unspecified) -2.42%

Source: PubChem BioAssay AID1619 (SRMLSC, 2009)
